This is an account of results in article PMC9911399, “Two distinct binding modes provide the RNA-binding protein RbFox with extraordinary sequence specificity”.

The chains are these.
T1: RBFOX1 RRM (Homo sapiens, UniProt Q9NWB1 109-208)
T1 sequence: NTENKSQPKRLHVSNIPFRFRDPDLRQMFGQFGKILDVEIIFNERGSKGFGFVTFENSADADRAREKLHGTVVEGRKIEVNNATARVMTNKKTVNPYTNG

B1: UGACACA (DNA:RNA)
RNA: GGGAGACCGGAAUUCAGAUUGUCCUGACACAUUAAAUCCCGUCGUAGCCACCA
DNA 1: CAATCTGAATTCCGGTCTCCC
DNA 2: TGGTGGCTACGACGGGATT
B2: AAUCAAU (DNA:RNA)
RNA: B1 RNA with U25A, G26A, A27U, C30A, A31U
DNA 1: CAATCTGAATTCCGGTCTCCC
DNA 2: TGGTGGCTACGACGGGATT
B3: GAAAAUG (DNA:RNA)
RNA: B1 RNA with U25G, G26A, C28A, C30U, A31G
DNA 1: CAATCTGAATTCCGGTCTCCC
DNA 2: TGGTGGCTACGACGGGATT
B4: CCUGCUU (DNA:RNA)
RNA: GGGAGACCGGAAUUCAGAUUGUCCCCUGCUUUUAAAUCCCGUCGUAGCCACCA
DNA 1: CAATCTGAATTCCGGTCTCCC
DNA 2: TGGTGGCTACGACGGGATT
B5: AUGUAGU (DNA:RNA)
RNA: B4 RNA with C25A, C26U, U27G, G28U, C29A, U30G
DNA 1: CAATCTGAATTCCGGTCTCCC
DNA 2: TGGTGGCTACGACGGGATT
B6: UAUUUGU (DNA:RNA)
RNA: B4 RNA with C25U, C26A, G28U, C29U, U30G
DNA 1: CAATCTGAATTCCGGTCTCCC
DNA 2: TGGTGGCTACGACGGGATT
B7: CACGCGU (DNA:RNA)
RNA: B4 RNA with C26A, U27C, U30G
DNA 1: CAATCTGAATTCCGGTCTCCC
DNA 2: TGGTGGCTACGACGGGATT
B8: GCAUGCU (DNA:RNA)
RNA: B4 RNA with C25G, U27A, G28U, C29G, U30C
DNA 1: CAATCTGAATTCCGGTCTCCC
DNA 2: TGGTGGCTACGACGGGATT
B9: GUAUGCU (DNA:RNA)
RNA: B1 RNA with U25G, G26U, C28U, A29G, A31U
DNA 1: CAATCTGAATTCCGGTCTCCC
DNA 2: TGGTGGCTACGACGGGATT
B10: GGCAUGC (DNA:RNA)
RNA: B1 RNA with U25G, A27C, C28A, A29U, C30G, A31C
DNA 1: CAATCTGAATTCCGGTCTCCC
DNA 2: TGGTGGCTACGACGGGATT
B11: GUCAUGC (DNA:RNA)
RNA: GGGAGACCGGAAUUCAGAUUGUCCGUCAUGCUUAAAUCCCGUCGUAGCCACCA
DNA 1: CAATCTGAATTCCGGTCTCCC
DNA 2: TGGTGGCTACGACGGGATT
B12: GUUAUGC (DNA:RNA)
RNA: B11 RNA with C27U
DNA 1: CAATCTGAATTCCGGTCTCCC
DNA 2: TGGTGGCTACGACGGGATT
B13: GCAUUGC (DNA:RNA)
RNA: B11 RNA with U26C, C27A, A28U
DNA 1: CAATCTGAATTCCGGTCTCCC
DNA 2: TGGTGGCTACGACGGGATT
B14: CGCAUGC (DNA:RNA)
RNA: B11 RNA with G25C, U26G
DNA 1: CAATCTGAATTCCGGTCTCCC
DNA 2: TGGTGGCTACGACGGGATT
B15: GAAUGCU (DNA:RNA)
RNA: B1 RNA with U25G, G26A, C28U, A29G, A31U
DNA 1: CAATCTGAATTCCGGTCTCCC
DNA 2: TGGTGGCTACGACGGGATT
B16: GCCAUGC (DNA:RNA)
RNA: B11 RNA with U26C
DNA 1: CAATCTGAATTCCGGTCTCCC
DNA 2: TGGTGGCTACGACGGGATT
B17: UGAGAAA (DNA:RNA)
RNA: B1 RNA with C28G, C30A
DNA 1: CAATCTGAATTCCGGTCTCCC
DNA 2: TGGTGGCTACGACGGGATT
B18: UCCUACG (DNA:RNA)
RNA: B1 RNA with G26C, A27C, C28U, A31G
DNA 1: CAATCTGAATTCCGGTCTCCC
DNA 2: TGGTGGCTACGACGGGATT
B19: AACCACA (DNA:RNA)
RNA: B1 RNA with U25A, G26A, A27C
DNA 1: CAATCTGAATTCCGGTCTCCC
DNA 2: TGGTGGCTACGACGGGATT
B20: ACAUAGU (DNA:RNA)
RNA: B4 RNA with C25A, U27A, G28U, C29A, U30G
DNA 1: CAATCTGAATTCCGGTCTCCC
DNA 2: TGGTGGCTACGACGGGATT

Residue numbers refer to the chain shown, from its start. The full ranking holds about 16,000 sequences; the median of “ka relative to ugcaugu” is about 0.0091, and the highest 2% start at about 0.032. For the sample, the highest values were picked, then their nearest neighbours and some sequences at random.

In the assay the target is T1, RBFOX1 RRM. As to the kind of experiment: EMSA; HiTS-Eq, 1 nM pool, 10 min; buffer printed only for the single-RNA assays: 10 mM Tris pH 7.5, 150 mM NaCl, 3.4 mM EDTA, 0.001% NP-40, 30 C. To be noted: tags: His6 N-terminal (pET28a); label: 5' 32P. The procedure, abridged: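 Purified RbFox RRM, wild type or mutant, was incubated for 10 min in 50 µL with 1 nM of a 5′-radiolabelled RNA pool carrying 7 randomized nucleotides, whose flanks were annealed to DNA oligonucleotides, over a series of increasing protein concentrations. Unbound RNA was resolved on 8% native PAGE, cut out, reverse-transcribed, barcoded by PCR and sequenced on an Illumina HiSeq 2500. Relative association constants were derived from changes in read counts for each RNA species versus the control reaction and normalised to the cognate motif.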
(In general: A gel shift assay detects complexes by their altered migration in electrophoresis.)
Turning to B1, the binding signal is 0.00643 KA relative to UGCAUGU.

Regarding B2, the binding signal is 0.000959 KA relative to UGCAUGU. Consider B3, for which the binding signal is 0.00709 KA relative to UGCAUGU. As for B4, the binding signal is 0.0137 KA relative to UGCAUGU.

Consider B5, for which the binding signal is 0.00813 KA relative to UGCAUGU.

B6: the binding signal was 0.0237 KA relative to UGCAUGU. For the molecule B7, the binding signal was 0.00634 KA relative to UGCAUGU. Under B8 stands 0.779 KA relative to UGCAUGU. For the molecule B9, the binding signal is 0.018 KA relative to UGCAUGU. Turning to B10, the binding signal is 0.627 KA relative to UGCAUGU.

As for B11, the binding signal was 0.0144 KA relative to UGCAUGU. As for B12, the binding signal is 0.0151 KA relative to UGCAUGU. B13: the binding signal was 0.0184 KA relative to UGCAUGU.

In the case of B14, the binding signal is 0.895 KA relative to UGCAUGU. Consider B15, for which the binding signal was 0.0201 KA relative to UGCAUGU. Consider B16, for which the binding signal was 0.0131 KA relative to UGCAUGU. B17: the binding signal is 0.016 KA relative to UGCAUGU. On to B18, for which the binding signal is 0.00598 KA relative to UGCAUGU.

For the molecule B19, the binding signal was 0.00121 KA relative to UGCAUGU. Consider B20, for which the binding signal was 0.00187 KA relative to UGCAUGU.
